Measured values: PubChem BioAssay
The source made the active and inactive calls.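 How the source made its calls, unless noted: active means inhibition of the reporter signal at or above 50%; inactive means inhibition below 50%.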

Columns and labels:
[1] = inhibitors of TNFa-induced NFkB p65 translocation, primary screen, imaging, HUVEC, MLSMR starter and 10KST1 sets (AID 438;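 active means inhibition above 20% together with a positive visual image hit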;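 further: compound added about 3h40 before a 20 min TNFalpha stimulation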;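 on inhibition: signal is the nuclear over cytoplasmic p65 intensity ratio per well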); conditions: HUVEC TNFa-induced p65 nuclear translocation; cell count: measured here: nuclei count (cytotoxicity indicator), at 2.08 µM; inhibition: at 2 µM, stronger effect = higher value, 0% TNFa-plus-vehicle, 100% no-TNFa wells
[2] = inhibitors of mutant huntingtin aggregation, primary screen, imaging, exon1htt(103Q)mCFP cells, high-content imaging (AID 483;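 active means visual image review flags a hit and inhibition of aggregation exceeds 20%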;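 further: compound exposure lasted 3 days before fixation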;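 on nuclei count: percent of the per-plate median nuclei count of sample wells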); conditions: exon1htt(103Q)mCFP cell line, aggregate imaging, at 2 µM; inhibition of aggregation: stronger effect = higher value; nuclei count: measured here: cell count, toxicity
[3] = inhibitors of E-selectin induction by TNFa, primary screen, imaging, HUVEC, immunofluorescence, MLSMR starter and 10KST1 sets (AID 487;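 active means visually confirmed hit in the image check and inhibition above 20%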;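 on inhibition: signal is fraction of cell area covered by stained E-selectin grains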;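 on nuclei count: 100% = median nuclei count of all wells on the same plate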); conditions: HUVEC TNFalpha-induced E-selectin immunofluorescence imaging, at 2 µM; inhibition: stronger effect = higher value; nuclei count: measured here: cell number, toxicity
[4] = target: Voltage-gated potassium channel subunit beta-2 (Rattus norvegicus) (UniProt P62483); experiment: KvBeta enzyme negative modulators, primary screen, biochemical, NADPH fluorescence (AID 622;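 active means fluorescence slope higher than the sample average by over 3 SD, cut at about -0.22 in these data, passing the limit was not always enough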;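 further: slope of raw intensity against log time taken from 70 to 1610 s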); conditions: recombinant KvBeta, 4-cyanobenzaldehyde reduction, at 10 µM, stronger effect = higher value
Chain of Voltage-gated potassium channel subunit beta-2 (Rattus norvegicus) (P62483 whole entry, looked up): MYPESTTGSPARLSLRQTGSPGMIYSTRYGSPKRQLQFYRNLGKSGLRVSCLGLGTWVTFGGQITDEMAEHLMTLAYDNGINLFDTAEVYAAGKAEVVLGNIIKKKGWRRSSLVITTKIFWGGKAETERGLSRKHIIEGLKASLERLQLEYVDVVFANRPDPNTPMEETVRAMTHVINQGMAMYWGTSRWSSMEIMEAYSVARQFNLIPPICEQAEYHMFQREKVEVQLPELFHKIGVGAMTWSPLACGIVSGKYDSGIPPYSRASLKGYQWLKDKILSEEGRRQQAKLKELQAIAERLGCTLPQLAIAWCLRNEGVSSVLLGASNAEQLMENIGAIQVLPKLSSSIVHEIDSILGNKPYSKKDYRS

[5] = target: Voltage-gated potassium channel subunit beta-2 (Rattus norvegicus) (UniProt P62483); experiment: KvBeta positive modulators, primary screen, biochemical, NADPH fluorescence (AID 623;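 active means NADPH fluorescence slope more negative than the mean of all samples by about 3 SD, 99.7% confidence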;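 further: fluorescence intensity change per second fitted from 20 to 320 s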); conditions: Recombinant KvBeta, NADPH fluorescence decrease slope, 10 min; at 10 µM; stronger effect = lower value
[6] = target: Alpha-2C adrenergic receptor (Homo sapiens) (UniProt P18825); experiment: modulators of alpha2C/GIRK thallium flux, primary screen, cell-based, HEK293 alpha2C/GIRK1/2 (AID 624;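 active means fluorescence slope after compound addition differing from the mean of all screened samples at 99.7% confidence, in either direction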;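 further: slope of fluorescence ratio to pre-addition baseline per second over 15 to 24 s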); conditions: thallium flux BTC fluorescence, at 10 µM, actives lie on both sides
Chain of Alpha-2C adrenergic receptor (Homo sapiens) (P18825 whole entry, looked up): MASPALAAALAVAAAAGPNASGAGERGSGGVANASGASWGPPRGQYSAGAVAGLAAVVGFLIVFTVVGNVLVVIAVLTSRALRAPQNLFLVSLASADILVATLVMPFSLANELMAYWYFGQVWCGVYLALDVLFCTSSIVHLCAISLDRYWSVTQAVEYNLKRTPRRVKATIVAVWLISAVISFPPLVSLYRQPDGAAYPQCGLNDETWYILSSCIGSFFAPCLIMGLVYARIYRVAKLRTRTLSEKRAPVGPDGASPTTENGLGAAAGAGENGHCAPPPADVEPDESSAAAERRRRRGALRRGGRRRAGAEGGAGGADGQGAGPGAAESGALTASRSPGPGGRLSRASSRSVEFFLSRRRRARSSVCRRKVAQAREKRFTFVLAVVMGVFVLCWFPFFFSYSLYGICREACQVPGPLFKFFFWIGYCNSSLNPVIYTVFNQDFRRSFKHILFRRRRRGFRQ

[7] = inhibitors of Sendai virus-induced IRF3 signaling, primary screen, TLR/RLR signaling modifier project, cell-based, Sendai virus stimulus, luciferase, 10K MLSCN set (AID 602276;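 active means inhibition at or above 50% at 10 µM; inactive means inhibition below 50%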;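 further: firefly luciferase from ISG56 promoter only with Renilla not read in this screen; 0% = Sendai virus plus DMSO and 100% = medium plus DMSO without virus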); conditions: HEK293 RL24 IRF3 luciferase reporter, at 10 µM, stronger effect = higher value
[8] = inhibitors of poly I:C-induced TLR3 signaling, primary screen, cell-based, poly I:C stimulus, luciferase, 10K MLSCN set (AID 602277); conditions: HEK293-TLR3 RL24 IRF3 luciferase reporter, at 10 µM, stronger effect = higher value

SMILES	cell count [1]	inhibition [1]	inhibition of aggregation [2]	nuclei count [2]	inhibition [3]	nuclei count [3]	fluorescence slope [4]	NADPH fluorescence slope [5]	slope [6]	inhibition [7]	inhibition [8]
O=C(Cn1ncc2c1-c1ccccc1OC2)Nc1ccc(Cl)cn1	462	-2.9% (inactive)	-7.1% (inactive)	114%	-55% (inactive)	116%	-0.573 (inactive)	-3.2e-05 (inactive)	0.00703 (inactive)	9.19% (inactive)	29.8% (inactive)
O=C(CSc1nnc(-c2cnccn2)n1Cc1ccco1)c1ccc(Cl)cc1	287	16.6% (inactive)	-32.9% (inactive)	95.7%	-8.9% (inactive)	124%	-0.473 (inactive)	4.5e-06 (inactive)	0.00285 (inactive)	8.56% (inactive)	22.1% (inactive)
Cc1ccc(N(C(=O)c2ccncc2)C2C=CS(=O)(=O)C2)cc1 (stereo not drawn)	816	-4% (inactive)	-5.8% (inactive)	114%	-56.8% (inactive)	117%	-0.612 (inactive)	-2.8e-05 (inactive)	0.00723 (inactive)	-4.78% (inactive)	24.5% (inactive)
COc1cccc(-c2csc3nc[nH]c(=O)c23)c1	517	4.9% (inactive)	-18.2% (inactive)	98.7%	-72.4% (inactive)	97.9%	-0.426 (inactive)	-3.4e-05 (inactive)	0.0038 (inactive)	8.62% (inactive)	2.24% (inactive)
COc1ccccc1NC(=O)NC1(C(=O)N2CCC(O)CC2)CCCCC1	242	3.9% (inactive)	16.6% (inactive)	79.3%	1.6% (inactive)	94%	-0.605 (inactive)	1.9e-06 (inactive)	0.00897 (inactive)	-0.183% (inactive)	2.89% (inactive)
O=C(NCCCNC1CCCCC1)c1ccc(/C=N/O)nc1	221	2% (inactive)	-20.6% (inactive)	67.6%	-97.6% (inactive)	108%	-0.62 (inactive)	-1.9e-05 (inactive)	0.00681 (inactive)	7.85% (inactive)	23% (inactive)
CCCOc1cccc(NC(=O)c2c(-c3ccccc3)noc2C)c1	515	2% (inactive)	7.5% (inactive)	92.7%	-32% (inactive)	116%	-0.534 (inactive)	5.8e-06 (inactive)	0.00598 (inactive)	12.6% (inactive)	18% (inactive)
CCC(=O)c1ccc(OC(=O)c2ccc(Br)o2)cc1	354	6.8% (inactive)	-19.7% (inactive)	99.8%	-84.3% (inactive)	112%	-0.605 (inactive)	-3e-05 (inactive)	0.00383 (inactive)	10.9% (inactive)	9.67% (inactive)
CCn1c(CSc2nnc(-c3cccnc3)n2-c2ccccc2C)nc2cc(C(=O)O)ccc21	463	-13.1% (inactive)	5.1% (inactive)	101%	-22.2% (inactive)	161%	-0.509 (inactive)	-0.000162 (inactive)	0.00507 (inactive)	2.24% (inactive)	9.03% (inactive)
CC(C)C(c1nnnn1C1CCCC1)N1CCN(C(=O)c2ccco2)CC1 (stereo not drawn)	426	9.7% (inactive)	-33.8% (inactive)	67.7%	-101% (inactive)	115%	-0.566 (inactive)	-1.1e-05 (inactive)	0.00617 (inactive)	-4.43% (inactive)	4.27% (inactive)
COc1ccc(-c2nnc(SC(C)C(=O)Nc3nccs3)n2-c2ccccc2)cc1OC (stereo not drawn)	548	-8% (inactive)	2.8% (inactive)	82.2%	-36.4% (inactive)	93.8%	-0.496 (inactive)	2.4e-05 (inactive)	0.0047 (inactive)	-14.8% (inactive)	-2.92% (inactive)
O=C(Nc1ccc2c(c1)OCO2)c1cccc(Cl)c1	407	1.4% (inactive)	-14.3% (inactive)	107%	-22.5% (inactive)	114%	-0.398 (inactive)	-4.1e-06 (inactive)	0.0047 (inactive)	-28.3% (inactive)	-70.9% (inactive)
O=C(Nc1ccccc1)c1cccc(N2CCCC2=O)c1	363	-6.9% (inactive)	-3.4% (inactive)	101%	-74.1% (inactive)	88%	-0.457 (inactive)	3.8e-05 (inactive)	0.00552 (inactive)	-43.5% (inactive)	-128% (inactive)
CC(C)c1nc(N2CCN(C(=O)c3ccco3)CC2)c2c3c(sc2n1)CCCC3	748	-9.7% (inactive)	-12.3% (inactive)	94.5%	-7.6% (inactive)	103%	-0.486 (inactive)	5.1e-05 (inactive)	0.00628 (inactive)	15.9% (inactive)	-5.95% (inactive)
COc1ccc(NC(=O)NCCN2C(=O)C3C4C=CC(C4)C3C2=O)cc1 (stereo not drawn)	572	-0.8% (inactive)	0.8% (inactive)	75.5%	-25.1% (inactive)	110%	-0.54 (inactive)	-3.1e-05 (inactive)	0.00569 (inactive)	-29.6% (inactive)	-73.3% (inactive)
O=C(CSc1nnc(-c2ccccc2)o1)NC1CCCCC1	355	0% (inactive)	8% (inactive)	109%	-10.5% (inactive)	103%	-0.55 (inactive)	2e-05 (inactive)	0.0067 (inactive)	5.13% (inactive)	0.841% (inactive)
CCn1cc(C(=O)OCc2ccc(F)cc2)c(=O)c2ccc(C)nc21	360	0.4% (inactive)	-17.1% (inactive)	102%	-16.9% (inactive)	98%	-0.428 (inactive)	-2.4e-05 (inactive)	0.00561 (inactive)	11.6% (inactive)	-3.06% (inactive)
Cc1ccc(N2C(N)=NC(N)=NC23CCCC3)c(C)c1	656	-5.9% (inactive)	-11.1% (inactive)	106%	-26% (inactive)	122%	-0.635 (inactive)	-5.6e-06 (inactive)	0.0067 (inactive)	10% (inactive)	18.1% (inactive)
O=C(Cc1cccs1)Nc1ccccc1NC(=O)Cc1cccs1	323	-1.4% (inactive)	16.2% (inactive)	82.6%	7.1% (inactive)	88.2%	-0.366 (inactive)	-7.6e-05 (inactive)	0.00795 (inactive)	9.79% (inactive)	34.9% (inactive)
CCOCCCNC(=O)c1cc2sc(Cl)cc2n1CC	449	17.9% (inactive)	-1.1% (inactive)	89.7%	-80.9% (inactive)	100%	-0.531 (inactive)	-9.5e-05 (inactive)	0.00603 (inactive)	34.7% (inactive)	19.5% (inactive)
Cc1cc(C)c(NC(=O)CSc2nc3c(c(=O)n2C)SC(C)C3)c(C)c1 (stereo not drawn)	700	2.9% (inactive)	-5.9% (inactive)	102%	-22% (inactive)	120%	-0.565 (inactive)	-3.2e-05 (inactive)	0.00653 (inactive)	-19.3% (inactive)	-13.4% (inactive)
O=C(c1ccc(=O)[nH]c1)N(Cc1ccco1)C1(C(=O)NC2CCCC2)CCCCC1	296	-7.1% (inactive)	42.7% (active)	85.1%	-73.8% (inactive)	104%	-0.529 (inactive)	-8.3e-05 (inactive)	0.00538 (inactive)	-75.5% (inactive)	96.9% (active)
O=C(Nc1c(C(=O)NCc2ccco2)cnn1-c1ccccc1)c1ccc(F)cc1	400	6.3% (inactive)	12.1% (inactive)	81.6%	-23.9% (inactive)	89.1%	-0.294 (inactive)	-2.8e-06 (inactive)	0.00584 (inactive)	-1.86% (inactive)	15.1% (inactive)
CCOC(=O)c1nnc2cc(-c3ccc(Br)cc3)nn2c1C	606	-1.7% (inactive)	-4.4% (inactive)	98.8%	-89.5% (inactive)	105%	-0.558 (inactive)	-6.5e-06 (inactive)	0.006 (inactive)	-72.6% (inactive)	-129% (inactive)
COc1ccc(NC(=O)C23CCC(C)(C(=O)C2)C3(C)C)cc1 (stereo not drawn)	606	-7.7% (inactive)	-15.6% (inactive)	103%	-111% (inactive)	108%	-0.6 (inactive)	6.7e-07 (inactive)	0.00539 (inactive)	12.6% (inactive)	17.8% (inactive)
O=C1NCC(COCc2ccccc2)O1 (stereo not drawn)	432	-3% (inactive)	21% (inactive)	87.4%	25.1% (inactive)	102%	-0.496 (inactive)	-5.3e-05 (inactive)	0.00525 (inactive)	8.89% (inactive)	21% (inactive)
CCCn1c(SCC(=O)NCc2ccco2)nc2c1c(=O)n(C)c(=O)n2C	433	-9.2% (inactive)	16.5% (inactive)	104%	-144% (inactive)	160%	-0.379 (inactive)	-4.1e-05 (inactive)	0.0049 (inactive)	16.6% (inactive)	10.9% (inactive)
CSc1nc2ccc(S(=O)(=O)N3CCOCC3)cc2s1	328	-2.2% (inactive)	28.3% (inactive)	95.2%	-22% (inactive)	129%	-0.415 (inactive)	-6.4e-05 (inactive)	0.00411 (inactive)	17.9% (inactive)	15.4% (inactive)
